Results taken from ChEMBL document CHEMBL1961873, “Compounds: GSK PKIS; Assays: Nanosyn kinase panel” (2012).

Legend:
[1] = target: High affinity nerve growth factor receptor (Homo sapiens) (UniProt P04629); settings: at 1 µM;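 further: each value is the mean percent inhibition of TRKA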
[2] = target: BDNF/NT-3 growth factors receptor (Homo sapiens) (UniProt Q16620); settings: at 0.1 µM
[3] = target: BDNF/NT-3 growth factors receptor (Homo sapiens) (UniProt Q16620); settings: at 1 µM
[4] = target: NT-3 growth factor receptor (Homo sapiens) (UniProt Q16288); settings: at 0.1 µM
[5] = target: NT-3 growth factor receptor (Homo sapiens) (UniProt Q16288); settings: at 1 µM
[6] = target: T1, Tyrosine-protein kinase TXK (Homo sapiens) (UniProt P42681); settings: at 0.1 µM
T1 sequence (whole entry): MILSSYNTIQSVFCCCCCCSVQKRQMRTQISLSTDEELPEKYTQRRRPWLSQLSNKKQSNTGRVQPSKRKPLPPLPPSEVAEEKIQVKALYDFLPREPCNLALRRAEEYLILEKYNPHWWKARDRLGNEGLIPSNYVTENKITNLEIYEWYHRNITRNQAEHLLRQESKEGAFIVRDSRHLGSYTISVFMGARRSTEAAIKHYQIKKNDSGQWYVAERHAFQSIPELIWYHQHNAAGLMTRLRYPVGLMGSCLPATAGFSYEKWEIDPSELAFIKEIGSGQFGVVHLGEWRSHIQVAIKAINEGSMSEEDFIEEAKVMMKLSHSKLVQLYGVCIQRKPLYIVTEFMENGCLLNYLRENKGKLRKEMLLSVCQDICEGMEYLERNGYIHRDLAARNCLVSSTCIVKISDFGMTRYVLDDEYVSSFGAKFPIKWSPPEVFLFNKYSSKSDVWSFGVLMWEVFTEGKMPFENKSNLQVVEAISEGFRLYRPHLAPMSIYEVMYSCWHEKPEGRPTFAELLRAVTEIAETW

[7] = target: T1, Tyrosine-protein kinase TXK (Homo sapiens); settings: at 1 µM
[8] = target: Non-receptor tyrosine-protein kinase TYK2 (Homo sapiens) (UniProt P29597); settings: at 0.1 µM;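 further: each value is a mean of the inhibition readings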
[9] = target: T2, Dual specificity protein kinase TTK (Homo sapiens) (UniProt P33981); settings: at 1 µM;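 further: reported figures are mean TTK inhibition at 1 µM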
T2 sequence (whole entry): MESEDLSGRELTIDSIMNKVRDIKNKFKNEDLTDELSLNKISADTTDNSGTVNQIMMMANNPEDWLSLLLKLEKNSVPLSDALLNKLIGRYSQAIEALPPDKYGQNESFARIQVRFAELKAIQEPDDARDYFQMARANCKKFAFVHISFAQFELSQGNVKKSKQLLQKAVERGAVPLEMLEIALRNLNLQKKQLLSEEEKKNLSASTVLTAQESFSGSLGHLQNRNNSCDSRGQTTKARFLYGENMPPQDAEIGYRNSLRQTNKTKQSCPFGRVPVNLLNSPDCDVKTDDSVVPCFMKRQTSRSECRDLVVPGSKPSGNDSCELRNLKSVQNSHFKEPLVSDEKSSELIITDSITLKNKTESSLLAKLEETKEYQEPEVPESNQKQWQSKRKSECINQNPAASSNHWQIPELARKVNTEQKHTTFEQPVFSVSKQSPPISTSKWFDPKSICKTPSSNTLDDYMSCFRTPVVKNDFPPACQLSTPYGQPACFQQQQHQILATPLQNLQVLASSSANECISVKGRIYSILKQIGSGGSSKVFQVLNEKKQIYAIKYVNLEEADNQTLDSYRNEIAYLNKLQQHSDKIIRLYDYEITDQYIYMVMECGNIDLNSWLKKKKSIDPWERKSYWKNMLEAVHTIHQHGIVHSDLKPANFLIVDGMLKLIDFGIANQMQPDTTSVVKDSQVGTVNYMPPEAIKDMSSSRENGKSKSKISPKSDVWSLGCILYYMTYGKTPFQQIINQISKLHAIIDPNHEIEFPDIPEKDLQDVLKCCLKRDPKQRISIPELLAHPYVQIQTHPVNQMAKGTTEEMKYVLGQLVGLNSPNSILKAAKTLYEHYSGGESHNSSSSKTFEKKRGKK

[10] = target: T3, Aurora kinase A (Homo sapiens) (UniProt O14965); settings: at 0.1 µM
T3 sequence (whole entry): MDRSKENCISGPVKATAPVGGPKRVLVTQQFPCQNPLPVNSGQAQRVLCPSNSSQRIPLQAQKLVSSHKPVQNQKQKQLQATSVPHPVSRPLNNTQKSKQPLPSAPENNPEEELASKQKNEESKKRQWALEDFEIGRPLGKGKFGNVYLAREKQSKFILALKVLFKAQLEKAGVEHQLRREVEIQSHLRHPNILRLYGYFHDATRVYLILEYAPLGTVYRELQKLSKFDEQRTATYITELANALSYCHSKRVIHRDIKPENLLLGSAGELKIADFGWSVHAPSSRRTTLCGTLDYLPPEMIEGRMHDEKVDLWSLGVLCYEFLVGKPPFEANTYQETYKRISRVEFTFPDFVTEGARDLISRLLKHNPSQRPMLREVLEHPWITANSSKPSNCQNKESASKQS

[11] = target: T3, Aurora kinase A (Homo sapiens); settings: at 1 µM
[12] = target: Aurora kinase B (Homo sapiens) (UniProt Q96GD4); settings: at 0.1 µM
[13] = target: Aurora kinase B (Homo sapiens) (UniProt Q96GD4); settings: at 1 µM
[14] = target: T4, Aurora kinase C (Homo sapiens) (UniProt Q9UQB9); settings: at 0.1 µM
T4 sequence (whole entry): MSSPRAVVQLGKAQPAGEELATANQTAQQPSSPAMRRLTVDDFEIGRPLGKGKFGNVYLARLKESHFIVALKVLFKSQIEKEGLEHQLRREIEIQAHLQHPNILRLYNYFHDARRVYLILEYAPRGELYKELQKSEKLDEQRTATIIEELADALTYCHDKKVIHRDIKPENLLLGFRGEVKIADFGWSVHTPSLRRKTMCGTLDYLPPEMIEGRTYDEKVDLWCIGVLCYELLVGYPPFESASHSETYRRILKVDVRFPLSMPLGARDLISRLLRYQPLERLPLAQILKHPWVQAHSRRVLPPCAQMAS

[15] = target: T4, Aurora kinase C (Homo sapiens); settings: at 1 µM
[16] = target: Serine/threonine-protein kinase 10 (Homo sapiens) (UniProt O94804); settings: at 0.1 µM
[17] = target: Serine/threonine-protein kinase 10 (Homo sapiens) (UniProt O94804); settings: at 1 µM
[18] = target: T5, Mitogen-activated protein kinase kinase kinase kinase 2 (Homo sapiens) (UniProt Q12851); settings: at 0.1 µM
T5 sequence (whole entry): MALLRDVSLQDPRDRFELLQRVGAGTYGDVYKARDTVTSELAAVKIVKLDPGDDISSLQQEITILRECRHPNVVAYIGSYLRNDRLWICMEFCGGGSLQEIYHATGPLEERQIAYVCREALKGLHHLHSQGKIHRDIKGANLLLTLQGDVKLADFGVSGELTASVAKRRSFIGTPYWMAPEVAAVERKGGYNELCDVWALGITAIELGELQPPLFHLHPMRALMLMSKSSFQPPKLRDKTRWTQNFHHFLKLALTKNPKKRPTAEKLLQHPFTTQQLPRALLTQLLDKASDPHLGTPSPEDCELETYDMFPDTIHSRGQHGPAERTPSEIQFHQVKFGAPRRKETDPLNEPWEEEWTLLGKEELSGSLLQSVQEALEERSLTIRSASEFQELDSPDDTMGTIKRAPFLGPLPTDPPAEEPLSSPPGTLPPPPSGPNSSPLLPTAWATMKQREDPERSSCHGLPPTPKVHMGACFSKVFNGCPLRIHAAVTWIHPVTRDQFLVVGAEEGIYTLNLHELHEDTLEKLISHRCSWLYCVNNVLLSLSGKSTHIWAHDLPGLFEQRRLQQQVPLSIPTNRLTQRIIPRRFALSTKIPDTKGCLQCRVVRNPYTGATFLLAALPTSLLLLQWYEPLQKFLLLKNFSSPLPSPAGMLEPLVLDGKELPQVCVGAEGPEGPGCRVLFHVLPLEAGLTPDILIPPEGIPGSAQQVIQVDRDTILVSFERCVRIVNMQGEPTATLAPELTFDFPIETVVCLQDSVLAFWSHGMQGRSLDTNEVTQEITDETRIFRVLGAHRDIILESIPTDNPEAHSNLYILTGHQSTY

[19] = target: T5, Mitogen-activated protein kinase kinase kinase kinase 2 (Homo sapiens); settings: at 1 µM
[20] = target: Mitogen-activated protein kinase kinase kinase kinase 4 (Homo sapiens) (UniProt O95819); settings: at 0.1 µM
Sequence of Mitogen-activated protein kinase kinase kinase kinase 4 (Homo sapiens) (O95819 2-1239 limits assumed): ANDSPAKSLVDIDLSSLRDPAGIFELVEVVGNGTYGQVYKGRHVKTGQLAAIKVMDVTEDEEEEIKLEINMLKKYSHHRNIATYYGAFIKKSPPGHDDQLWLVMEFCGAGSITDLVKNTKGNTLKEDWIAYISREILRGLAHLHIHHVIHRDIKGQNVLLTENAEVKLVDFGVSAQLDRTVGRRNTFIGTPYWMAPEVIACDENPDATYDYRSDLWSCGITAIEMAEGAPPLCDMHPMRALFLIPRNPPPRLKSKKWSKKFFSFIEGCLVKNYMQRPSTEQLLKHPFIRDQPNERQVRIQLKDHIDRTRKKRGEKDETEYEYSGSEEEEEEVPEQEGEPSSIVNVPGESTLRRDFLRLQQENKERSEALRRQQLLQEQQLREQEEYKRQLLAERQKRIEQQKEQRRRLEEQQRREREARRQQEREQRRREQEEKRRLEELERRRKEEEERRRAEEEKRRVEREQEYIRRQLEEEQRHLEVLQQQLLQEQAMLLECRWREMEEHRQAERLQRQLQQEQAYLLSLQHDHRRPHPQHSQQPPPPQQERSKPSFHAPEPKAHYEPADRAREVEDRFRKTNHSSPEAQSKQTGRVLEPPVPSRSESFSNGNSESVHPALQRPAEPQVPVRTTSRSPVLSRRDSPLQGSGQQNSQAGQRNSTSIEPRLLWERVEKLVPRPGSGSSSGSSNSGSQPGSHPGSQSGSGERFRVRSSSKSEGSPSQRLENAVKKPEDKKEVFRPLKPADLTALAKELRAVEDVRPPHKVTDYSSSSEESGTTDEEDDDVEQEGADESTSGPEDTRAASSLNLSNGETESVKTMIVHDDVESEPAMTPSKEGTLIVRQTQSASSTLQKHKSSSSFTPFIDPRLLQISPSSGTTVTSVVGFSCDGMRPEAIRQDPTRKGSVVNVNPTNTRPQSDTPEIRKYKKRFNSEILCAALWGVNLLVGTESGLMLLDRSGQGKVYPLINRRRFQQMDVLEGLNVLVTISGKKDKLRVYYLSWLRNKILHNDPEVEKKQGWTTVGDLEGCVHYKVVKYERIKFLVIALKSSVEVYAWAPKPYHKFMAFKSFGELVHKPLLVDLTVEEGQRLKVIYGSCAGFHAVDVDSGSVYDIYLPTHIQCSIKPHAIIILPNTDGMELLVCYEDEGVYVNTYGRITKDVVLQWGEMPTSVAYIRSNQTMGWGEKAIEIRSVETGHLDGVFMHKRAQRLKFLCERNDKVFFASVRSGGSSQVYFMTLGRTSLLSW

Sequence of Non-receptor tyrosine-protein kinase TYK2 (Homo sapiens) (P29597 whole entry): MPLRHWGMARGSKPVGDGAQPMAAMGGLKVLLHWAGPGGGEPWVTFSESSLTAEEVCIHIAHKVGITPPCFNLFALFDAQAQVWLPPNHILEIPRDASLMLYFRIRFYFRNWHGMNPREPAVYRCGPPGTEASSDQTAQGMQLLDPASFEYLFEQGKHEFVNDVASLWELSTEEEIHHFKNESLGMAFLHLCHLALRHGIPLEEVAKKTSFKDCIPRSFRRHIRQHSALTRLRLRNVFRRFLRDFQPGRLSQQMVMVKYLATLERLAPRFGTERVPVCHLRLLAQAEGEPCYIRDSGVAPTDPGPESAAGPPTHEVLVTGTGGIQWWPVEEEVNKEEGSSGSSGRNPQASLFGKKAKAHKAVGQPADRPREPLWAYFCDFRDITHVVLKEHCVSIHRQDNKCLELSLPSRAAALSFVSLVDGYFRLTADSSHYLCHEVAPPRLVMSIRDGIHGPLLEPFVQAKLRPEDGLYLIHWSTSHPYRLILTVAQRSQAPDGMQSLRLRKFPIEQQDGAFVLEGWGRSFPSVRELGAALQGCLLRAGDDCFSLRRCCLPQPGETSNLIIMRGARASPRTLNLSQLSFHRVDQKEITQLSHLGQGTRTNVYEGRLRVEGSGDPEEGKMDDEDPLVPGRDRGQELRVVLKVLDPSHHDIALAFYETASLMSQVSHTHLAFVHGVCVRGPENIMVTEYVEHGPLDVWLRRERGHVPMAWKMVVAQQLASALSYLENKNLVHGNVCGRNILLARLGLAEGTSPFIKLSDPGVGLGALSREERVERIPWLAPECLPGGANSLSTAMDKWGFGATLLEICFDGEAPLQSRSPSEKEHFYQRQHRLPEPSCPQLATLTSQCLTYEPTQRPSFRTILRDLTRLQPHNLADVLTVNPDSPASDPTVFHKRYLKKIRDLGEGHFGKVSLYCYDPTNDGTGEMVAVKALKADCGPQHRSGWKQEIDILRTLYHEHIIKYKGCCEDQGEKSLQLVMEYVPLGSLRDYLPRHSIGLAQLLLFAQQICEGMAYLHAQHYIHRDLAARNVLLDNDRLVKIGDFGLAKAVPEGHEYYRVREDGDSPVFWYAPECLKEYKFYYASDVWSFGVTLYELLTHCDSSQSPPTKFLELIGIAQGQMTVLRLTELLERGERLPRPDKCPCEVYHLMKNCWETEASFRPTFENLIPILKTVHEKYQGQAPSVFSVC
Sequence of Serine/threonine-protein kinase 10 (Homo sapiens) (O94804 whole entry, looked up): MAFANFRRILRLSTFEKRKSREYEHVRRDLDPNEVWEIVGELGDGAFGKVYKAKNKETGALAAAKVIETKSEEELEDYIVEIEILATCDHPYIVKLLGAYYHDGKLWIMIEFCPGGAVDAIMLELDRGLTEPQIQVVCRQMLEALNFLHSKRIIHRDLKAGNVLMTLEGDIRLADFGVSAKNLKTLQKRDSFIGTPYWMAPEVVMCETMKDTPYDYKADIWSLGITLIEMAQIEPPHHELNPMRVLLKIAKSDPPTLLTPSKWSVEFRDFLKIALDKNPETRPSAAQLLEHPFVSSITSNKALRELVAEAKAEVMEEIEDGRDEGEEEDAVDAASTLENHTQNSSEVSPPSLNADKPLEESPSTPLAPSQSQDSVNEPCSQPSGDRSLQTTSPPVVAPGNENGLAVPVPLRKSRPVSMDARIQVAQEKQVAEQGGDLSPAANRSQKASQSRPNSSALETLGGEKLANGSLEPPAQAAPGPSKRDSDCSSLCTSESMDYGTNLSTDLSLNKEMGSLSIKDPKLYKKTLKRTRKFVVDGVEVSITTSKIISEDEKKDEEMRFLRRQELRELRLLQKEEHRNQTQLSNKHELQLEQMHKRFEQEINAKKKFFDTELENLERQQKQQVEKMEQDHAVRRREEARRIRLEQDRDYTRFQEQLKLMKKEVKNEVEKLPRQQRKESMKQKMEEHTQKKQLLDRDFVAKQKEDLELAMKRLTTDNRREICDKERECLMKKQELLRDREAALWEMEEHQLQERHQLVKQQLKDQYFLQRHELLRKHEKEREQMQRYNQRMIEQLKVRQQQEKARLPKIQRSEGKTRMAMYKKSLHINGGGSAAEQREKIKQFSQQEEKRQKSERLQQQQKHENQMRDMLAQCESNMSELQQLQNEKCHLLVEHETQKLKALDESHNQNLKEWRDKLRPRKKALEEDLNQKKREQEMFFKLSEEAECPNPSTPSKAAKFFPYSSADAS
Sequence of High affinity nerve growth factor receptor (Homo sapiens) (P04629 33-796 limits assumed): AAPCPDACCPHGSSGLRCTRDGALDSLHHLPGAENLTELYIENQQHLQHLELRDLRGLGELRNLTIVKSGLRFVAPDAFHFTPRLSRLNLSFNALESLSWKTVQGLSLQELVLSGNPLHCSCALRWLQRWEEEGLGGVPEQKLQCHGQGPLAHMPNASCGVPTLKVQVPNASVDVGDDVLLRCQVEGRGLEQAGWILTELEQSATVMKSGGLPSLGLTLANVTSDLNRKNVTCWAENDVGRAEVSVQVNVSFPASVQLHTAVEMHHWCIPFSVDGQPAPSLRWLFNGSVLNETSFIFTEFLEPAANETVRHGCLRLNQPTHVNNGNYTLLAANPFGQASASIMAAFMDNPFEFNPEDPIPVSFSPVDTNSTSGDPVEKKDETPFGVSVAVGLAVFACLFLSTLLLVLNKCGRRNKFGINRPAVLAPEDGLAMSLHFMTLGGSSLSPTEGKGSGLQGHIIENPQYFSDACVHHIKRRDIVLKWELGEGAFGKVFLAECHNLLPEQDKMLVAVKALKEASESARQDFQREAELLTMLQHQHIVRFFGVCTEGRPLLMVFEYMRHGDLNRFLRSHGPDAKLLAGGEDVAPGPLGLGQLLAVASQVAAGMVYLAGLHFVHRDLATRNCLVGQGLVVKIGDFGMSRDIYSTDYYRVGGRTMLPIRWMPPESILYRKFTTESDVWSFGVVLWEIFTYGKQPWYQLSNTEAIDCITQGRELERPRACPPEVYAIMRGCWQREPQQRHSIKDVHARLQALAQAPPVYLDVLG
Sequence of Aurora kinase B (Homo sapiens) (Q96GD4 whole entry): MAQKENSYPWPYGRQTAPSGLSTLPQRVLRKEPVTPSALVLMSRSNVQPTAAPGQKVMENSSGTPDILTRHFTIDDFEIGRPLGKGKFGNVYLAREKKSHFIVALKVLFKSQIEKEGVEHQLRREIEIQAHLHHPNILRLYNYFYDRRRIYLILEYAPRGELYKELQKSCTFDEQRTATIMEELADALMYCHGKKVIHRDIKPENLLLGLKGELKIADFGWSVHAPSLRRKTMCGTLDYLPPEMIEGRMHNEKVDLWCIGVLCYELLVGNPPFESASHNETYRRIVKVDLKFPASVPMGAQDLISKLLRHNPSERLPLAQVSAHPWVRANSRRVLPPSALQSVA

| Compound | inhibition [1] [%] | inhibition [2] [%] | inhibition [3] [%] | inhibition [4] [%] | inhibition [5] [%] | inhibition [6] [%] | inhibition [7] [%] | inhibition [8] [%] | inhibition [9] [%] | inhibition [10] [%] | inhibition [11] [%] | inhibition [12] [%] | inhibition [13] [%] | inhibition [14] [%] | inhibition [15] [%] | inhibition [16] [%] | inhibition [17] [%] | inhibition [18] [%] | inhibition [19] [%] | inhibition [20] [%] |
| --- | --- | --- | --- | --- | --- | --- | --- | --- | --- | --- | --- | --- | --- | --- | --- | --- | --- | --- | --- | --- |
| NS(=O)(=O)c1ccc(-c2cc3ccncc3cc2OCc2ccccc2)cc1 | 0.22 | 2.7 | 2.46 | 2.49 | 5.04 | 1.58 | 1.28 | -3.96 | 9.25 | 2.34 | 7.25 | 2.9 | 4.42 | -0.1 | -6.92 | 3.53 | 9.35 | -0.94 | 2.03 | 5.89 |
| CS(=O)(=O)CCNCc1nc(-c2ccc3ncnc(Nc4ccc(OCc5cccc(C(F)(F)F)c5)cc4)c3c2)cs1 | 5.08 | 2.33 | 12.1 | 1.39 | 7.81 | 6.88 | 5.83 | -3.62 | 2.16 | 3.8 | 2.26 | 4.85 | 6.3 | 5.42 | 5.59 | 6.68 | 10 | -0.19 | 3.96 | 1.73 |
| Cc1ccc(O)cc1Nc1ccnc2ccc(S(C)(=O)=O)cc12 | 2.38 | 3.22 | 5.52 | 6.41 | 7.31 | 81 | 83.8 | -1.89 | 10 | 1.96 | 6.17 | 2.16 | 5.99 | 0.93 | -0.69 | 8.9 | 36.7 | 5.18 | 31 | 8.02 |
| FC(F)(F)c1ccc(-c2nn3ncccc3c2-c2ccnc(Nc3ccc4c(c3)OCCO4)n2)cc1 | 0.14 | 1.21 | 3.15 | 1.88 | 4.32 | 6.36 | 4.7 | 3.04 | 2.98 | -2.66 | 29.2 | 7.15 | 11.2 | 4.98 | 12.1 | 10.5 | 30.1 | 6.41 | 6.88 | 3.6 |
| NS(=O)(=O)c1ccc(N/N=C2\C(=O)Nc3ccc(Cl)cc32)cc1 | 17.9 | 5.72 | 34.7 | 9.02 | 42.3 | 3.22 | 4.96 | -4.4 | 45.1 | 3.86 | 26.8 | 3.68 | 6.25 | 1.97 | 5.64 | 6.82 | 6.74 | 0.49 | 3.26 | 25.7 |
| COc1cc(/C=N/Nc2ncnc3c2cnn3C(C)C)ccc1O | 8.39 | 4.28 | 31.4 | 3.32 | 29.1 | 3.5 | 14.1 | 0.13 | 2.81 | 3.73 | 37.7 | 3.34 | 15.5 | 1.77 | 13.8 | 3 | 21.7 | 2.5 | 9.5 | 7.32 |
| COc1cc2ncnc(Nc3ccc(C)c(O)c3)c2cc1OC | 2.17 | 3.65 | 6.25 | 1.67 | 7.05 | 8.65 | 29.5 | -5.98 | 7.27 | 2.56 | 7.23 | 4.5 | 8.54 | 1.17 | 4.32 | 21.1 | 70.1 | 2.26 | 5.63 | 7.16 |
| N#Cc1c(NC(=O)c2ccccc2F)sc2c1CCCC2 | -2.78 | -1.85 | -1.97 | 0.83 | -1.95 | -0.16 | 1.71 | 2.79 | 1.13 | -0.7 | -2.59 | -1.47 | 0.26 | -2 | 0.91 | -0.59 | 4.2 | 1.34 | 2.61 | -1.47 |
| Oc1cccc(-c2nc(-c3ccccc3)[nH]c2-c2ccncc2)c1 | 5.31 | 3.82 | 5.72 | 4.99 | 7.3 | 3.28 | 13.8 | -1.97 | 12.4 | 2.96 | 4.61 | 3.38 | 8.4 | 2.05 | -2.07 | 4.37 | 16.6 | 0.57 | 4.27 | 4.05 |
| Cc1nc(-c2ccccc2)n2nc(NCCCN3CCOCC3)ncc12 | 5.06 | 1.8 | 3.5 | 2.73 | 2.25 | 4.46 | 3.59 | -3.48 | 5.84 | 3.52 | 5.63 | 1.82 | 8.37 | 1.43 | 12.1 | 4.62 | 7.49 | 2.45 | 2.48 | 1.62 |
| COc1ccc2ncnc(Nc3ccc(OCc4ccccc4)cc3)c2c1 | 1.61 | 2.59 | 2.63 | -0.03 | 0.85 | 2.73 | 3.98 | -2.4 | 4.18 | 1.97 | 8.54 | 2.34 | 22 | 1.84 | 10.5 | 4.51 | 9.23 | 0.8 | 1.74 | 3.79 |
| Cc1cc(-c2ccccn2)cc(C)c1/C=C/c1cncc(-c2nn[nH]n2)c1 | 10 | 3.94 | 4.13 | 1.49 | 2.54 | 2.93 | 4.47 | -2.23 | 9.95 | 1.9 | 5.71 | 2.09 | 7.42 | 4.2 | 19.6 | 6.35 | 13.7 | -1.16 | 3.53 | 2.48 |
| CCOc1nccc2c1nc(-c1nonc1N)n2CC | 3.61 | -0.99 | 5.51 | 1.31 | 5.16 | 4.89 | 5.69 | -0.93 | 6.96 | 0.6 | 8.92 | 5.61 | 8.46 | 2.28 | -5.69 | 11.5 | 19.9 | 5.01 | 10.6 | 3.98 |
